# Results from PubChem BioAssay AID1850 (Southern Research Specialized Biocontainment Screening …, 2009).
# “And” between values parts separate entries of the source, which are not always exact repeats. Equal entries are not always repeated. About 1,000 (0.32%) of roughly 310,000 compounds were called active. The rule behind the calls is not given here. These entries were drawn from the full list. Measured potencies and affinities stand elsewhere.
# Assay: Inhibition of PhoP regulon, Salmonella typhi GFP reporter cells, confirmation, 4 h (AID 1850);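 note: 0% = induced wells with vehicle and 100% = uninduced wells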
# Settings: Salmonella Typhi PhoP-promoter GFP reporter, fluorescence, at 50 µM, stronger effect = higher value
row,SMILES,inhibition
1,O=C(O)[C@@H]1CC(O)CN1C(=O)CCc1c[nH]c2ccccc12 (some centres undefined),6.6% (inactive)
2,CN(C)CC/C=C1\c2cc(Cl)ccc2Sc2cc(F)c(F)cc21,10.9% (inactive)
3,CN(C)CC/C=C1/c2ccc(F)cc2Sc2ccc(Cl)cc21,-10.8% (inactive)
4,CN(C)CC/C=C1/c2ccccc2Sc2ccc(Cl)cc21,21% (inactive)
5,CN(C)CC/C=C1/c2cc(F)ccc2CSc2ccc(F)cc21,-7.52% (inactive)
6,CN(C)CC/C=C1\c2cc(F)ccc2CSc2ccccc21,1.61% (inactive)
7,CN(C)CC/C=C1/c2ccccc2Sc2c(O)cc(Cl)cc21,14.1% (inactive)
8,COc1cc2c(cc1Cl)/C(=C\CCN(C)C)c1ccccc1S2,2.09% (inactive)
9,COc1cc(Cl)cc2c1Sc1ccccc1/C2=C/CCN(C)C,-4.02% (inactive)
10,Cc1cccc(OCCCC(=O)Nc2ccc(S(N)(=O)=O)cc2)c1,-6.31% (inactive)
11,CCCCCCSc1ccc(-c2nc3ccccn3c2NCCCC)cc1,-1.64% (inactive)
12,CC(C)CC(=O)c1c[nH]c(C(=O)NCCCN2CCOCC2)c1,0.393% (inactive)
13,CCc1nnc(NC(=O)C=C(C)C)s1,-12.1% (inactive)
14,O=C(CSc1nccn1-c1ccccc1)NCc1ccc(F)cc1,5.7% (inactive)
15,Cc1cc(C)cc(NC(=O)N2CCC(NC(=O)c3ccco3)CC2)c1,-4.45% (inactive)
16,COc1cc(C2(O)CCCCC2C)cc(OC)c1OC (centres undefined),0.64% (inactive)
17,CC(C)C(C(=O)NCc1ccco1)N(Cc1ccco1)C(=O)CNS(=O)(=O)c1ccc(F)cc1 (centres undefined),-1.96% (inactive)
18,COc1ccc(Cl)cc1NC(=S)NCc1cccs1,-1.43% (inactive)
19,Cc1ccc(NC(=O)c2cc(NC(=O)C3CC=CCC3C(=O)O)ccc2N2CCOCC2)cc1 (centres undefined),-15.3% (inactive)
20,C/C(=N\NC(=O)c1ccc(F)cc1)c1ccc(NC(=O)Cc2ccccc2)cc1,-10.7% (inactive)
21,COc1cccc(-c2nc(NCC3CCCO3)c3ccccc3n2)c1O (centres undefined),0.02% (inactive)
22,c1ccc2c(NCC3CCCO3)nc(N3CCOCC3)nc2c1 (centres undefined),0.7% (inactive)
23,Oc1ccccc1Nc1nc(NCC2CCCO2)c2ccccc2n1 (centres undefined),19.4% (inactive)
24,Oc1ccccc1-c1nc(NCC2CCCO2)c2ccccc2n1 (centres undefined),-0.56% (inactive)
25,COc1ccccc1Nc1nc(NCC2CCCO2)c2ccccc2n1 (centres undefined),29.6% (inactive)

row,SMILES,inhibition
1,Oc1ccc(Cl)cc1Nc1nc(NCC2CCCO2)c2ccccc2n1 (centres undefined),3.79% (inactive)
2,COc1ccc(-c2cc(C(=O)NCC3CCCO3)c3ccccc3n2)c(OC)c1 (centres undefined),-4% (inactive)
3,COc1ccc(S(=O)(=O)Nc2nc3ccccc3nc2NCC2CCCO2)cc1 (centres undefined),-1.23% (inactive)
4,O=C1CN=C(c2ccc[nH]2)c2cc(Cl)ccc2N1,-4.67% (inactive)
5,COC(=O)C1SCC2C(=O)N(Cc3cccc(C)c3)CC(=O)N21 (centres undefined),0.26% (inactive)
6,CN1C(=S)SC(C)(C)C1(C)NO (centres undefined),-6.1% (inactive)
7,O=C(CSc1nccn1Cc1ccccc1)Nc1ccccc1,-2.04% (inactive)
8,CN(C)N1C(N)=C(C#N)C(c2ccc3c(c2)OCO3)C2=C1CC(C)(C)CC2=O (centres undefined),-10.5% (inactive)
9,CC(C)Oc1ccc(-c2nc(NCC3CCCO3)c3ccccc3n2)cc1 (centres undefined),-13.6% (inactive)
10,c1ccc(-c2nc(NCC3CCCO3)c3ccccc3n2)nc1 (centres undefined),2.1% (inactive)
11,O=C(CN1CCN(c2ccc([N+](=O)[O-])cc2Cl)CC1)N1CCOCC1,2.81% (inactive)
12,COc1ccc(CN(CCN(C)C)c2ccccn2)cc1,-13% (inactive) and 6.04% (inactive)
13,CC[N+](C)(C)CCN(Cc1ccc(Cl)cc1)c1ccccn1,1.18% (inactive)
14,CCC(=O)N1CCc2cc(S(=O)(=O)NC(Cc3ccccc3)C(=O)O)ccc21 (centres undefined),-1.37% (inactive)
15,Cc1nc(C(=O)NCCCO)cc2c1[nH]c1ccccc12,-6.79% (inactive)
16,Cc1ccc(S(=O)(=O)N(CC(=O)NCc2ccncc2)Cc2ccc(F)cc2)cc1,3.98% (inactive)
17,COc1ccc2[nH]cc(/C=N/NS(=O)(=O)c3ccc(C)cc3)c2c1,15.2% (inactive)
18,NC(=S)N/N=C/c1c[nH]c2ccc(OCc3ccccc3)cc12,-7.88% (inactive)
19,CSc1cccc(NC(=O)CCCOc2ccc(Cl)cc2C)c1,-5.44% (inactive)
20,CCCNCc1cc(Br)ccc1OCC(=O)NCCc1ccccc1,-3.03% (inactive)
21,CCN(CC)CCNCc1cc(Br)ccc1OCC(=O)NCc1ccccc1,-28.2% (inactive)
22,CCOc1ccccc1CNC(=O)Cn1ccc2cc(S(=O)(=O)N3CCCC3)ccc21,3.38% (inactive)
23,Cc1c(C(=O)NC(Cc2ccccc2)c2nc3ccccc3[nH]2)cccc1[N+](=O)[O-] (centres undefined),-6.76% (inactive)
24,O=Nc1c(O)[nH]c2c(F)cccc12,-3.73% (inactive)
25,O=Nc1c(O)n(Cc2ccccc2)c2ccccc12,-9.56% (inactive)

row,SMILES,inhibition
1,CCOC(=O)CC(c1ccc(N)cc1)n1c(C)ccc1C (centres undefined),-3.47% (inactive)
2,COc1ccc(Cc2noc(CN3CCCC(C(=O)c4cccs4)C3)n2)cc1OC (centres undefined),-18.4% (inactive)
3,CCn1c(SCC(=O)NC2CCS(=O)(=O)C2)nnc1-c1ccccc1 (centres undefined),3.32% (inactive)
4,Cc1nnc(SCC(=O)NC2CCS(=O)(=O)C2)n1-c1ccccc1 (centres undefined),6.38% (inactive)
5,CN(C)c1nc(SCC(=O)Nc2ccccc2)nc(N2CCOCC2)n1,3.38% (inactive)
6,O=C1CN(Cc2cc(=O)oc3cc4c(cc23)CCC4)CCN1,-4.78% (inactive)
7,CC1(C)C(=O)Nc2ccccc2N1C(=O)COC(=O)/C=C/c1ccc(OC(F)F)cc1,-3.59% (inactive)
8,COc1cccc(C(C(=O)NC2CCCCC2)N(C(=O)Cc2cccs2)c2ccc(-n3cnnn3)c(OC)c2)c1 (centres undefined),-9.92% (inactive)
9,CC1CC(NC(=O)/C(C#N)=C/c2ccc[nH]2)CC(C)(C)C1 (centres undefined),5.38% (inactive)
10,N#C/C(=C\c1ccccc1)C(=O)NC1CC1,2.22% (inactive)
11,COc1ccc(-n2nc(C(=O)NCC(=O)N3CCN(c4ccccc4)CC3)c3ccccc3c2=O)c(OC)c1,3.7% (inactive)
12,CCCCCNc1nc(NCCCO)c(C#N)c2c1CN(C)CC2,-3.01% (inactive)
13,CC(C)CCNc1nc(N2CCCC2)c2c(c1C#N)CCN(C)C2,19.4% (inactive)
14,CC1(c2ccc(Cl)cc2Cl)NC(=O)N(CC(=O)Nc2ccc3[nH]c(=O)[nH]c3c2)C1=O (centres undefined),-3.74% (inactive)
15,COc1ccc(CNC(=O)C2CCCN(S(=O)(=O)N3CCC(C)CC3)C2)c(OC)c1 (centres undefined),-14.4% (inactive)
16,CCN(CC)C(=O)c1sc(N2C(=O)Nc3ccccc3N2O)c(C(=O)OC)c1C,-7.07% (inactive)
17,Cc1ccc(N2C(=O)CC(Sc3ncccc3C(=O)O)C2=O)cc1 (centres undefined),-7.58% (inactive)
18,Cc1ccc(NC2=NC3(CCCC3)N=C(N)N2)c(C)c1,13.7% (inactive)
19,CCOc1ccc(NC2=NC(C)(C)N=C(N)N2)cc1,5.96% (inactive)
20,NC1=NC2(CCCCC2)N=C(Nc2ccc(F)cc2F)N1,19% (inactive)
21,CCCCOc1ccc(N2C(N)=NC(N)=NC23CCCCC3)cc1,4.38% (inactive)
22,Cc1ccc(-c2[nH]ncc2/C=N/n2c(COc3ccccc3)nc3ccccc3c2=O)cc1,-8.67% (inactive)
23,Cc1nc2ccccc2c(=O)n1/N=C/c1ccccc1O,1.57% (inactive)
24,Cc1nc2ccccc2c(=O)n1/N=C/c1cc(Br)cc(Br)c1O,9.81% (inactive)
25,Cc1nc2ccccc2c(=O)n1/N=C/c1cn[nH]c1-c1ccccc1,-0.17% (inactive)

row,SMILES,inhibition
1,COc1ccc(NC(=O)C2CCCN2C(=O)NCc2ccccc2)cc1 (centres undefined),-5.86% (inactive)
2,CSc1cccc(N2CC(C(=O)N(CC(C)C)c3c(N)n(Cc4ccccc4)c(=O)[nH]c3=O)CC2=O)c1 (centres undefined),-3.17% (inactive)
3,CCOc1ccc(C(=O)Nc2nnc(C(C)C)s2)cc1OCC,-1.68% (inactive)
4,COCCN1CCN(C(=O)C2CCC(=O)N(CCc3ccc(Cl)cc3)C2)CC1 (centres undefined),-4.1% (inactive)
5,c1ccc(Nc2cccc(Nc3ccccc3)n2)cc1,6.98% (inactive)
6,Nc1ncnc(Nc2ccc(F)cc2)n1,-3.3% (inactive)
7,COc1ccc(Nc2ccnc(Nc3ccc(OC)cc3)n2)cc1,-1.84% (inactive)
8,O=C(O)c1cccc(Nc2ccnc(Nc3cccc(C(=O)O)c3)n2)c1,2.42% (inactive)
9,Cc1c(C(=O)O)oc2ccc(S(=O)(=O)N3CCCCC3C(=O)O)cc12 (centres undefined),-3.93% (inactive)
10,C/C=C/c1ccc(OCC(O)CN2CCCCC2CC)c(OC)c1 (centres undefined),8.19% (inactive)
11,S=C1NC2(CCCCC2)NC12CCCCC2,-9.21% (inactive)
12,Cc1sc2nc(SCC(N)=O)n(-c3ccccc3)c(=O)c2c1C,-0.27% (inactive)
13,O=C(NNc1nc2ccccc2s1)c1ccc(F)cc1,-6.05% (inactive)
14,O=C(NNc1nc2cc3c(cc2s1)OCO3)c1cccc(F)c1,-11.1% (inactive)
15,CC(C)(C)c1ccc(S(=O)(=O)NNC(=O)C2CCN(Cc3cccc(F)c3)CC2)cc1,6.86% (inactive)
16,C=CCOC(=O)C1=C(C)NC(SCC(=O)Nc2nccs2)=C(C#N)C1c1ccc(Cl)cc1 (centres undefined),3.36% (inactive)
17,CC(C)c1ccc2c(c1)C(N1CCNCC1)Cc1ccc(F)cc1S2 (centres undefined),19.3% (inactive)
18,c1ccc2c(c1)CC(N1CCCCC1)c1ccccc1S2 (centres undefined),16.3% (inactive)
19,CN1CCN(C2Cc3ccccc3Sc3ccc(Cl)cc32)CC1 (centres undefined),-13% (inactive)
20,O=C1Cc2ccccc2Sc2ccc(Cl)cc21,-8.12% (inactive)
21,c1ccc2c(c1)CC(N1CCCCC1)c1ccccc1N2 (centres undefined),-3.45% (inactive)
22,CN1CCN(C2Cc3ccccc3Sc3cc(C(F)(F)F)ccc32)CC1 (centres undefined),2.06% (inactive)
23,NC(=O)CCN1CCN(CCOC2Cc3cc(Cl)ccc3Sc3ccccc32)CC1 (centres undefined),-4.99% (inactive)
24,CN1Cc2cccc3c2C(Cc2ccccc2S3)C1 (centres undefined),-6.53% (inactive)
